Sampled rows, rich in hits. Any-hit rate of the full collection: about 3.5%.
TEAD-YAP inh: TEAD-YAP interaction inhibition; HEK-TIYL cells, TEAD-Gal4/YAP UAS-luciferase luminescence; inhibition, % at 9.12 µM; actives 1.4% (n = 640,000); AID 1259422; in the data active = inhibition above about 32%;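 also: 0% = median of test compound wells and 100% = reference inhibitor wells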
GPR151 ag: activators of human GPR151; AID 1508602; Q8TDV0; actives 1% (n = 650,000); PathHunter beta-arrestin GPR151 cells, luminescence; activation, % at 11.2 µM; in the data active = activation above about 4.9%;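 also: 0% = median of compound wells and 100% = cells with positive control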
MITF primary: human MITF inhibition, primary screen. AlphaScreen MITF homodimerization, bead proximity signal. inhibition, % at 2.6 µM. actives 0.91% (n = 650,000). O75030; in the data active = inhibition above about 50%;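 also: 0% = vehicle wells with protein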
Target sequence (O75030 whole entry, looked up): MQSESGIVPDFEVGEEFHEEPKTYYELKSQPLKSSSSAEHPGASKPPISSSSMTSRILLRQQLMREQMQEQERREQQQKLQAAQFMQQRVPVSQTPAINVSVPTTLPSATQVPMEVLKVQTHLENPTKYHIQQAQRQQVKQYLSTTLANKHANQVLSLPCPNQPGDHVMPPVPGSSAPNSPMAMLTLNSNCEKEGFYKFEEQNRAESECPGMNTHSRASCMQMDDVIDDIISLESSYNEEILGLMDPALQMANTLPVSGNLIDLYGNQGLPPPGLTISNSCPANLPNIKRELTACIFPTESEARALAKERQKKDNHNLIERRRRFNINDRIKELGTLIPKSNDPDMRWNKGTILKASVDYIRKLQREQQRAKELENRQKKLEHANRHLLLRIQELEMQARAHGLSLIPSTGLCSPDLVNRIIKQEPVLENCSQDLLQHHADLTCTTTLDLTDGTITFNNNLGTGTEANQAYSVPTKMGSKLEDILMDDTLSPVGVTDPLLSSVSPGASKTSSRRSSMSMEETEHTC
FBW7 activator: human FBW7 E3 ligase activation, primary screen. AlphaScreen FBW7–phospho-cyclin E peptide binding, activator screen. actives 0.13% (n = 650,000). Q969H0. normalized activity (activation), % at 26.1 µM; in the data active = normalized activity above about 1.9%;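 also: purified mutant Fbw7 with reduced substrate affinity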
The depositor's hits bear a star.

SMILES	TEAD-YAP inh	GPR151 ag	MITF primary	FBW7 activator
O=C(NCc1ccccc1)/C(=C\c1ccc(Cl)cc1)NC(=O)c1ccco1	3	-1	-18	1
CCN(CC)S(=O)(=O)c1ccc(NC(=O)CCC(C)=O)cc1	11	3	-10	0
COc1ccc(S(=O)(=O)Nc2ccc(OC)c(N3CCCC3=O)c2)cc1C	4	1	14	0
COc1cc(OC)cc(C(=O)N2CCN(c3cccc(C)c3C)CC2)c1	47*	-1	12	0
COc1ccc(C2CC(c3cccs3)=NN2C(=O)CSc2nnc(CNC(=O)COc3ccccc3)n2-c2ccccc2OC)cc1 (centres undefined)	32*	1	3	0
CCN(CC)CCCOc1ccccc1[N+](=O)[O-]	-12	0	5	0
C=CCn1c(SCC(=O)Nc2ccccc2)nnc1-c1ccccc1O	33*	-1	-4	0
COCCNC(=O)c1cc2c(=O)n3ccccc3nc2n(CCN2CCOCC2)c1=N	-8	3	19	0
COc1ccc2c(c1)OCC(Cc1ccc(OC)c(OC(C)=O)c1)C2=O (centres undefined)	52*	2	13	1
CCN1/C(=C/c2ccc3ccccc3[n+]2CC)Sc2cc(NC(C)=O)ccc21	4	0	-7	0
O=C(O)C/C(=C\c1ccc(N2CCOCC2)cc1)c1nc2ccccc2s1	75*	-1	-4	0
O=[N+]([O-])c1cc(/C=N/Nc2ccccn2)c(O)c([N+](=O)[O-])c1	-3	0	14	0
Cc1ccc(NC(=O)CNCc2cccs2)c(Br)c1	-31	2	10	3.8*
COc1ccccc1NC(CC(=O)c1ccccc1)C(=O)O (centres undefined)	54*	0	-7	0
CC1(C)CC(=O)C2=C(C1)N(c1cccc(C(F)(F)F)c1)C(N)=C(C#N)C2c1ccc2c(c1)OCO2 (centres undefined)	0	1	4	0
COc1cccc(-c2cc3nc(C4CCCNC4)cc(N)n3n2)c1 (centres undefined)	37*	0	-9	0
Cc1cc(C)c(NC(=O)Cn2cnc3ccccc32)c(C)c1	42*	3	2	0
COCCNC(=O)c1cccc(OC2CCN(Cc3ccc(F)c(OC)c3)CC2)c1	1	0	15	0
CC(C)(C)c1ccc(-c2csc(NC(=O)c3cc([N+](=O)[O-])ccc3Cl)n2)cc1	43*	0	3	0
COc1ccc(CNc2ccc(C(=O)Nc3ccc(C)cc3C)cc2[N+](=O)[O-])cc1	56*	-2	-12	0
Cc1cccc(N2C(=O)/C(=C/C=C/c3ccco3)C(=O)NC2=S)c1	-8	1	58*	0
CC1=CC(c2ccccc2)=Nc2nonc2N1	1	0	-5	0
Cc1cccc(NC(=O)/C(C#N)=C\c2ccccc2O)c1	-51	0	11	0
O=C1c2ccccc2C(=O)N1c1ccc(N2C(=O)c3ccccc3C2=O)c(Cl)c1	1	-1	2	0
O=S(=O)(Nc1cccc(N2CCC(NCCc3ccco3)CC2)c1)c1ccc(F)cc1	-9	1	61*	1
SMILES	TEAD-YAP inh	GPR151 ag	MITF primary	FBW7 activator
Cc1ccc(-c2cccc3cnc(Nc4cccc(C(=O)NC5CC5)c4)nc23)cn1	33*	1	30	0
COc1ccc(/C=N/NC(=O)CNC(=O)c2ccccc2Br)cc1	0	-1	3	0
COc1cc(NC(=O)c2cccnc2)c2ncccc2c1	79*	0	1	0
CC(=O)N(C1=C(N2CCOCC2)C(=O)c2ccccc2C1=O)c1cc(C)cc(C)c1	39*	1	36	0
O=C(c1cc(Cl)cc(Cl)c1)N1CCN(C(=O)c2cc(Cl)cc(Cl)c2)CC1	5	0	-3	0
C#CC(O)(c1ccc(OC)cc1)c1ccc(OC)c2ccccc12 (centres undefined)	56*	0	0	0
CNC(=O)/C(C#N)=C/c1ccc(-c2ccc(Br)cc2)o1	-62	-1	4	0
Clc1cccc(-c2cnc3ccc(NCCc4ccccn4)nn23)c1	48*	1	-10	0
CCOc1ccccc1N1CCN(c2nnnn2-c2ccccc2)CC1	42*	0	17	0
CCN(CC)C(=O)C1CCCN(c2nc(NC3CC3)c3ncn(-c4ccsc4)c3n2)C1 (centres undefined)	9	-1	10	0
CC1CN(CCOc2ccc(Cl)cc2Br)CC(C)O1 (centres undefined)	0	0	39	0
CCN(CC)c1nc(-c2ccc(C(C)(C)C)cc2)nc2ccccc12	58*	-2	5	0
CCc1ccc2oc(-c3ccc(NC(=O)c4ccc5c(c4)OCCO5)cc3)nc2c1	39*	0	-3	1
COc1ccccc1-n1c(SCC(=O)Nc2cccc(F)c2)nnc1-c1cccnc1	46*	-1	4	0
O=C1CCCC2=C1C(c1cccc(O)c1)NC(=S)N2 (centres undefined)	65*	1	-22	0
C=CCOC(=O)C1C(c2ccccc2)c2c([nH][nH]c2=O)CC1(C)O (centres undefined)	-6	0	-6	0
COc1cc(Nc2nc(-c3ccccc3)nc3nc[nH]c23)cc(OC)c1OC	60*	0	5	0
O=C(Nc1ncc(S(=O)(=O)c2ccc([N+](=O)[O-])cc2)s1)C(F)(F)F	6	0	4	0
CC(Cc1cccnc1)N1CCC(CO)(CCOc2ccccc2)CC1 (centres undefined)	10	-1	-2	0
CNC(=O)c1ccccc1Nc1cc(NC(=O)Cc2cccc(F)c2)ncc1C(F)(F)F	72*	-2	-5	1
C/C(=N/Nc1cccc(Cl)c1)c1ccc(O)c(C(N)=O)c1	-31	3	5	0
CCc1cccc(C)c1NC(=O)C(C)C	-5	-1	16	1
COc1ccc(C2C(C(=O)NCC3CCCO3)c3ccccc3C(=O)N2C)cc1OC (centres undefined)	-16	-1	-14	0
CCCCNc1nc2ccccc2c2nc(-c3cccnc3)nn12	4	1	6	0
CCOC(=O)C1CCCN(Cc2cccc(F)c2)C1 (centres undefined)	6	1	31	0
SMILES	TEAD-YAP inh	GPR151 ag	MITF primary	FBW7 activator
Cc1ccc(NC(=O)CN(c2ccc(Br)c(C)c2)S(C)(=O)=O)cc1	-3	2	9	0
Cc1cccc(NC(c2ccccn2)c2ccc3ccc(C)nc3c2O)n1 (centres undefined)	49*	2	15	0
Cc1cccn2cc(-c3c[nH]c4ccccc34)nc12	-46	1	1	0
CN=c1scc(-c2cccs2)n1/N=C/c1ccc(O)c(O)c1O	71*	-3	32	-1
O=C1c2ccccc2C(=O)N1Cc1cccnc1	-3	1	11	0
CCOCCOC(=O)c1cccc(NC(=O)/C=C/c2cccc([N+](=O)[O-])c2)c1	-4	4	6	0
O=C(CSc1nc2[nH]ncc2c(=O)n1-c1ccc(F)c(Cl)c1)NCc1ccccc1Cl	11	-1	-1	0
CCc1ccc(-c2nc3cc(N)ccc3o2)cc1	65*	-7	15	0
CC(C)n1c(NCCCN2CCCC2=O)nc2c(Nc3ccccc3)ncnc21	35*	-8	-6	0
NCCCC[C@@H]1NC(=O)[C@@H]2C[C@H](NCc3sc4ccccc4c3Cl)CN2C1=O	33*	-1	5	0

Bioassay records from PubChem.
